# Screen size: about 310,000 compounds; about 14,000 (4.5%) showed an effect of 50% or more. Effects have a minus sign here. The entries come from a sample that favours strong results as a whole.
# Target: human ether-à-go-go-related gene (hERG) potassium channel (human, UniProt Q12809)
# Assay: primary screen, population patch clamp on CHO cells stably expressing hERG; higher = less effect of the substance
# 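Further: peak tail current of the secondary pulse compared with the same well before compound.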
# human ether-à-go-go-related gene (hERG) potassium channel, sequence (Q12809 whole entry, looked up): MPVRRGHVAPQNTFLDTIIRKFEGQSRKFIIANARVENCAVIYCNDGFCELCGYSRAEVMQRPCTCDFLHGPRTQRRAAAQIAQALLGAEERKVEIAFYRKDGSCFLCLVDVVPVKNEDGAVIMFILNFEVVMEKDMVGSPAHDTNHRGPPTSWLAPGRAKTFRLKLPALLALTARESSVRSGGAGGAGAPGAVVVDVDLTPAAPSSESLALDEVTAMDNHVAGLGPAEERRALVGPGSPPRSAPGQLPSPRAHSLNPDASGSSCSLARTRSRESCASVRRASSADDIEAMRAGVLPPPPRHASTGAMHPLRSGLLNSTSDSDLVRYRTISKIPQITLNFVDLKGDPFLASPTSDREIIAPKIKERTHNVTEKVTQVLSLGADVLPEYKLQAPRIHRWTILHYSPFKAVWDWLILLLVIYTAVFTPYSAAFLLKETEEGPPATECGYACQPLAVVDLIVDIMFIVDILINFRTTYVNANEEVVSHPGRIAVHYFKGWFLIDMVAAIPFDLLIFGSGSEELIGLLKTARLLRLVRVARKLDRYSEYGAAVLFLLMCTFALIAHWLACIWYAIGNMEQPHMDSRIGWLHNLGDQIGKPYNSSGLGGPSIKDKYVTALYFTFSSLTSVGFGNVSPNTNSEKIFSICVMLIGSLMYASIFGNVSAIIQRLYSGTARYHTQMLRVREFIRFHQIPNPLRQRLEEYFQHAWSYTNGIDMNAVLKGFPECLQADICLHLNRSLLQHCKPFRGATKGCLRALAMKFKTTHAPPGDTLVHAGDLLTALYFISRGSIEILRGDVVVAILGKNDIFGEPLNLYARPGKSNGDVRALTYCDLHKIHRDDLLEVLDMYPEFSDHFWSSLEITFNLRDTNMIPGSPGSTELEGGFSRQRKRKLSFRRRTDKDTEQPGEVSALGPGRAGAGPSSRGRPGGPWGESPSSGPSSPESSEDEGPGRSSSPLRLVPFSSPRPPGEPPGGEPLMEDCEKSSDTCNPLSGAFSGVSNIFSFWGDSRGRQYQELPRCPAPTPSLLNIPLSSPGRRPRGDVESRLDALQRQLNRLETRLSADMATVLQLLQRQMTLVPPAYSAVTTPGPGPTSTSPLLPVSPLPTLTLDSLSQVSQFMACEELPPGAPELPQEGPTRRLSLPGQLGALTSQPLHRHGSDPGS
row,Compound,"hERG current change (%, negative = inhibition) at 10uM [%]"
1,COC(=O)C1CSc2[nH]c(=O)sc2C1c1ccc(OC)c(OC)c1 (centres unmarked),0.0419
2,COc1ccc([C@@H]2[C@H]3C(=O)N(c4cccc(C(F)(F)F)c4)C(=O)[C@H]3ON2C)cc1,-12.1
3,Cc1nc2ccccc2c(=O)n1-c1ccc(Cl)c(Cl)c1,-8.26
4,CC(NC(=O)c1ccc(CS(C)(=O)=O)cc1)c1cccc2ccccc12 (centres unmarked),10.1
5,Nc1nc(CN2CCN(Cc3ccccc3)CC2)nc(N2CCCc3ccccc32)n1,-56.5
6,CCOC(=O)c1cc(NC(=O)CN2CCCC2)cc(C(=O)OCC)c1,-16.2
7,O=C(O)c1cccc(CSc2nnc(Cc3ccccc3)o2)c1,-5.18
8,Cl.O=C(c1ccco1)N1CCN(CCCCOc2ccc(F)cc2)CC1,-74.4
9,CCOC(=O)c1c(C)oc2ccc(OS(C)(=O)=O)cc12,1.04
10,COc1ccc(O)c(CN2CCCC(C(=O)c3ccccc3SC)C2)c1 (centres unmarked),-30.9
11,COc1ccc(NC(=O)c2cccc(N3C(=O)C4C5C=CC(C5)C4C3=O)c2)cc1Cl (centres unmarked),2.2
12,CC(NC(=O)c1ccc(OC2CCN(Cc3ccccn3)CC2)cc1)c1nccs1 (centres unmarked),-10.3
13,CSc1ccc(/C=C(\C#N)C(=O)NC2CCCCC2C)cc1 (centres unmarked),-21.7
14,CCc1ccc(/C=c2\s/c(=C\C(=O)C(C)(C)C)[nH]c2=O)cc1,15.2
15,Cc1cccc(-c2nc(CN3CCCC(C(=O)NC4CCCC4)C3)c(C)o2)c1 (centres unmarked),-76.3
16,Oc1nc(-c2ccc(Br)cc2)n2ccncc12,-8.14
17,CCc1ccc(NC(=S)N2CCNC(=O)C2CC(=O)OC)cc1 (centres unmarked),7.17
18,CN(CC(=O)N1CCc2ccccc21)S(=O)(=O)c1ccc(Cl)cc1,-51.2
19,CCCCCC(=O)N1CCN(CCN=CC2=C(O)CC(c3ccc(OC)cc3)CC2=O)CC1 (centres unmarked),-74.1
20,COc1ccc(C(=O)Nc2ccccn2)cc1S(=O)(=O)N1CCOCC1,-8.04
21,O=C(CCCc1nc2ccccc2s1)NCc1ccccc1F,-20.2
22,C=CCn1c2ccccc2c(=O)c2cc(C#Cc3ccccn3)ccc21,-0.113
23,CN(c1ccccc1C(=O)Nc1cccc(Br)c1)S(=O)(=O)c1ccccc1,-5.01

row,Compound,"hERG current change (%, negative = inhibition) at 10uM [%]"
1,COC(=O)c1c(NC(=O)C(=O)N2CCOCC2)sc2c1CCCC2,7.47
2,CCn1cc(CN2CCCC(CO)(Cc3ccc(F)cc3)C2)c2ccccc21 (centres unmarked),-32
3,COc1ccc(C(=O)N2CCCC2(C#N)c2ccccc2)cc1[N+](=O)[O-] (centres unmarked),-41
4,COc1ccccc1NC(=O)N1CCN(c2ccc3nnc(-c4ccc(F)cc4)n3n2)CC1,-68.9
5,Cc1cc(C)c2nc(N3CCCN(C(=O)c4cnccn4)CC3)c(C#N)cc2c1,-38.5
6,CCCCNC(=O)CN(CCc1ccccc1)S(C)(=O)=O,-12.6
7,O=C1C=C(O)C(n2cncn2)C(c2ccc3c(c2)OCO3)C1 (centres unmarked),17.1
8,O=C(Nc1cccc(Br)c1)/C(=C\c1cccnc1)NC(=O)c1ccco1,-56.6
9,O=C(c1ccccc1)c1ccc(-n2ccnc2)c([N+](=O)[O-])c1,-25.8
10,CC1CCCCN1S(=O)(=O)c1ccc(NC(=O)c2cccc(-n3cnnn3)c2)cc1 (centres unmarked),-18.4
11,Cc1cc([N+](=O)[O-])nn1CC(=O)Nc1c(C)n(C)n(-c2ccccc2)c1=O,18.4
12,Nc1nc(SCCO)[nH]c(=O)c1NC(=O)c1ccc(Br)o1,23.8
13,CCOC(=O)Cn1c(-c2ccc(OC)cc2)c(-c2ccc(OC)cc2)nnc1=O,9.79
14,Cc1ccc(C2Nc3ccccc3NC3=C2C(=O)CC(C)(C)C3)c(O)c1 (centres unmarked),3.15
15,Fc1ccc(-[n+]2nc(Nc3ccccc3)sc2-c2cccc(Cl)c2Cl)cc1.[Cl-],8
16,CN(CCc1ccccn1)Cc1ccc(Cl)cc1,-53.7
17,C/C(=N\O)c1ccc2c(c1)OCCO2,14.3
18,COCCOC(=O)c1c(N)n(CCCN2CCOCC2)c2nc3ccccc3nc12,-53.3
19,CC1CCCC(C)N1CC(O)COCc1ccccc1F.Cl (centres unmarked),13.2
20,CCCCCn1c(=O)c(C(=O)NCc2ccccc2)c(O)c2ccccc21,15.2
21,COc1ccc2oc(C(=O)OCc3nnc(-c4ccccc4)o3)c(C)c2c1,19.8
22,Cn1c(=O)c2c(ncn2CCOc2ccc(F)cc2)n(C)c1=O,12.3
23,COc1ccc(CCn2c(O)c(C=Nc3ccc(NC(C)=O)cc3)c(=O)[nH]c2=O)cc1OC,27.6

row,Compound,"hERG current change (%, negative = inhibition) at 10uM [%]"
1,CC1CCN(C(=O)CN2C(=O)C(=O)N(C(C)C)C2=O)c2ccccc2S1 (centres unmarked),-4.64
2,COC(=O)c1c(NC(=O)C2(C)Cc3ccccc3C(=O)O2)sc2c1CCCC2 (centres unmarked),12.7
3,O=C(Nc1ccc(S(=O)(=O)N2CCCCC2)cc1)c1ccc(=O)[nH]c1,7.49
4,COc1ccc(CNC(c2ccccc2)c2ccc(Cl)cc2)cc1 (centres unmarked),6.38
5,O=C(CCc1ccncc1)NC1CCCc2c1cnn2-c1cc(F)cc(F)c1 (centres unmarked),-56.5
6,Cc1ccccc1Nc1ncnc2c1cnn2C,4.92
7,Cc1nc2nc(-c3ccccc3)cc(=O)n2[nH]1,11.8
8,COc1ccc(Cl)cc1NC(=O)CCN1CCN(Cc2ccccc2)CC1,-64.6
9,O=c1ccc(-c2ccc(S(=O)(=O)NCC3CCN(Cc4ccccc4F)CC3)s2)n[nH]1,-32.6
10,CCc1nc2sc3c(c2c(=O)n1N)CC(C)(C)OC3,7.31
11,CC(C)(C)Nc1nc(NCc2cccnc2)nc(N2CCOCC2)n1,4.02
12,Fc1ccccc1CNc1nc(-c2cccnc2)nc2ccccc12,17.8
13,O=C(C1CCCC1)N1CCC(CC2CC(c3cccc(Br)c3)=NO2)(C(=O)NCC2CCCCC2)CC1 (centres unmarked),-49.9
14,O=C(CCCNC(=O)/C(=C\c1ccccc1F)NC(=O)c1ccccc1)OCc1ccccc1,-9.13
15,CCOC(=O)N1CCC(NC(=O)C(NS(=O)(=O)c2ccc3c(c2)CCN3C(=O)CC)C(C)C)CC1 (centres unmarked),-6.47
16,CCCn1c(=O)c(C(=O)NCc2ccccn2)c(O)c2ccccc21,-11.1
17,Cc1nc(NC(=O)CN2CCCCC2)sc1C(=O)N(C)C,1.37
18,CC(C)CCN1CCN(Cc2cccc3cccnc23)CC1CCO (centres unmarked),-26.2
19,N/C(=N\OC(=O)CCC1CCCCC1)c1ccc([N+](=O)[O-])cc1,-8.1
20,CCCSc1nnc2nc3c(nn12)c1ccccc1n3C,-49.7
21,CCOc1ccc(CCNC(=O)COC(=O)c2ccc(C)s2)cc1OCC,14.6
22,Cc1nn(Cc2ccccc2)c(C)c1NC(=O)c1ccc([N+](=O)[O-])cc1[N+](=O)[O-],-57
23,COc1ccc(C(=O)CN2C(=O)NC3(CCCc4ccccc43)C2=O)cc1 (centres unmarked),-36.2

row,Compound,"hERG current change (%, negative = inhibition) at 10uM [%]"
1,CCOc1ccccc1N1CCN(c2nc(N)c(C#N)c(CC#N)c2C#N)CC1,-37.2
2,Cc1cc(C(=O)NC(=S)Nc2cccc(NC(=O)C(C)C)c2)ccc1[N+](=O)[O-],3.95
3,CCC1CCCCN1C(=O)COC(=O)CN(C)S(=O)(=O)c1ccc(NC(C)=O)cc1 (centres unmarked),7.22
4,C=CCSc1nnc2nc3c(nn12)c1cc(C)ccc1n3CC=C,-55.1
5,O=C1CC(C(=O)N2CCN(c3ccc(F)cc3)CC2)CN1CCc1ccccc1 (centres unmarked),-50.5
6,CCN(CC)c1nc(N2CCOCC2)nc2ccccc12.Cl,-48.3
7,CCCc1nn(C)c2c(=O)[nH]c(-c3ccccc3OCC)nc12,7.87
8,COc1ccc(OC)c(CCNC(=O)CCc2nnc3ccc(N4CCOCC4)nn23)c1,16.1
9,Cc1cccc(NC(=O)c2ccc(Cl)c(S(=O)(=O)N3CCCCC3)c2)n1,-71.3
10,Cc1ccc(CN(C)CCc2ccccn2)cc1,-41.1
11,Cc1ccccc1N1C(=O)C(Oc2ccc(Cl)cc2)C1CNC(C)(C)C (centres unmarked),-39.5
12,CCC(=O)Nc1cc(C(=O)O)ccc1Sc1ccc(C)cc1,4.85
13,CCOc1ccc2c(c1)C(N(CCN1CCOCC1)C(=O)Nc1ccc(OC)cc1OC)CC(C)(C)O2 (centres unmarked),-51.9
14,CN1CCN(c2ccc(NC(=O)COc3ccc4ccccc4c3)cc2)CC1,-17.3
15,CC1CN(C(=O)c2cccc(COc3ccccc3Cl)c2)CC(C)O1 (centres unmarked),-49.3
16,CSc1ccccc1NC(=O)COc1ccccc1C,6.39
17,COc1ccc(NC(=S)NCCc2c[nH]c3ccccc23)cc1,-7.49
18,O=C(NCc1ccccc1Cl)C1CCN(S(=O)(=O)c2ccc(F)cc2)CC1,-45.6
19,CSCC[C@H](NC(=O)NCc1cccs1)C(=O)O,-10.4
20,Cc1cc(NC(=O)c2cccc3c2C(=O)N(C2CCCCC2)C3)ccc1Br,13

# Reference: article PMC4336329 (PLoS ONE, 2015)
